KDM5B inh: inhibitors of human KDM5B histone demethylase. 220,000 compounds, 2.6% hits. Potency, µM (titrated, usually from 57.7 µM), usual class: inhibitors. KDM5B demethylase, FDH-coupled NADH fluorescence (FDH is formaldehyde dehydrogenase); active = well fitted inhibition curve with a large enough effect; note: 0% is about no effect; nearly all actives have a fitted effect of over 70% in size
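Here, H3K4me3 peptide (12.5 µM in substrate mix) is demethylated by KDM5BΔAP, 200 nM final, after 10 min compound exposure. Formaldehyde product is coupled through FDH (0.25 U/mL in mix) to NADH fluorescence; 30-min ΔRFU feeds dose-response curves.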
Active calls of the source: *; i = inactive. This is one part of a sample in which hits are shown more often than they occur. Potency is the fitted concentration of half-maximal effect.

SMILES | KDM5B inh
Cc1nc(-c2ccc(OC3CCN(C(=O)c4[nH]nc5c4COc4ccccc4-5)C3)cc2)no1 (centres undefined) | i
c1ccc(-c2cc3c(ccn3Cc3ccncc3)c(N3CCOCC3)n2)cc1 | 7.9µM*
COc1ccc(C(=O)N2CCc3nc(C)nc(-c4ccc(O)cc4)c3C2)cc1 | i
CC1(C)CC(=O)C2=C(C1)OC1=C(C(=O)CC(C)(C)C1)C2c1cccc(O)c1 | i
CCCc1noc(-c2ccn3c(CNC(=O)c4ccccc4Cl)nnc3c2)n1 | i
COc1cc(NC2c3ccccc3C(=O)N2c2cccnc2)cc(OC)c1OC (centres undefined) | i
O=C(NC1CC1)c1cccn2nccc12 | 35µM*
Cn1c(=O)[nH]c(=O)c2c1nc(SCCc1ccccc1)n2CC(O)COc1ccccc1 (centres undefined) | i
Cn1cc(-c2ccccc2)cc1C(=O)NCc1cccs1 | i
COc1ccc(-c2cc(N3CCN(C(=O)c4cccc(F)c4)CC3)n[nH]2)cc1 | i
OC12CC3CC(C1)CC(NCc1ccccc1)(C3)C2 | i
NS(=O)(=O)c1ccc(CCNC(=O)c2cc3n(n2)CC(c2ccc(Cl)cc2)OC3)cc1 (centres undefined) | i
Fc1ccc(CNc2cc3c(cn2)CN(Cc2ccncc2)CCN3)cc1 | i
COc1ccc(CN2CCNc3cc(-c4ccccc4)ncc3C2)cc1O | i
c1ccc(-c2cc3c(cn2)CN(Cc2ccc4[nH]ccc4c2)CCN3)cc1 | i
O=C(c1ccc2c(c1)OCO2)N1CCn2c(nn(-c3ccc(C(F)(F)F)cc3)c2=O)C1 | i
Cc1ccc2c(CN3C(=O)c4ccccc4S3(=O)=O)cc(=O)oc2c1C | i
CCOc1ccc(-c2nc(C3CC(=O)N(c4ccc(OC)cc4)C3)no2)cc1 (centres undefined) | i
Fc1ccc(-c2noc([C@@H]3CCCN3Cc3ccccc3F)n2)nc1 | i
CC[C@H]1CN(S(=O)(=O)c2ccc(OC)cc2)CC[C@H]1CC(=O)O | i
CCOC(=O)NC(C(=O)OCC)(c1ccc(F)cc1)C(F)(F)F (centres undefined) | i
C=CCNC(=O)[C@@H]1Cc2cn(CC=C)c3cccc(c23)[C@H](CC(C)C)N1 | i
CN1CC2(CCCN(Cc3cc4ccccc4n(C)c3=O)C2)OC1=O (centres undefined) | 22µM*
Fc1ccccc1-c1cnc2n[nH]c(-c3ccccc3)c2n1 | 32µM*
O=C1Nc2ccccc2CC12CCN(Cc1cncs1)C2 (centres undefined) | i
SMILES | KDM5B inh
COc1nc2ccccc2nc1N1CCC(C(=O)NCc2ccc(F)cc2)CC1 | i
Cc1cccc(-c2ccc3c(c2)C(=O)N2C[C@H](O)C[C@H]2C(=O)N3)c1C | i
O=C(COc1cccc(F)c1)NCCc1nnc2ccccn12 | i
COC(=O)N1CCC2(CC1)C(=O)NCN2Cc1ccc(Cl)cc1 | i
CCOC(=O)c1ccccc1NC(=O)Cn1c(N(C)Cc2ccccc2)nc(C)cc1=O | 16µM*
Cn1ccc(NC(=O)CCc2nc(-c3ccccc3)no2)n1 | i
O=C(CC1=CCCCC1)NC1CCc2n[nH]c(=O)n2CC1 (centres undefined) | i
CC(Sc1nnc(-c2ccco2)n1-c1ccccc1)C(=O)Nc1ccc(Cl)cn1 (centres undefined) | i
N[C@H]1CCC[C@@H](C(=O)NCc2nc(-c3cccc(F)c3)c(-c3ccccn3)[nH]2)C1 | i
COCc1ccc2c(c1)c(OC(C)(C)C(=O)NCC1CCOCC1)nn2CCC(C)C | 35µM*
COc1ccc(/C=C(/C#N)c2ccccc2F)c(OC)c1 | i
Cc1cc(NC(=O)COc2c(Cl)cccc2Cl)n(C)n1 | i
CCCCCCCCS(=O)CCCCO (centres undefined) | i
Cc1ccc(NC(=O)Nc2cccc(-c3ccc(N4CCOCC4)nn3)c2)cc1F | i
Cn1c2ccccc2c2nnc(SCc3ccc(F)cc3Cl)nc21 | i
COc1ccc(C(=O)N2CCN(c3nnc4cccc(C)n34)CC2)cc1F | 28µM*
Cc1cccc(-c2nc3cnccn3c2NCCC(=O)NCc2ccc3c(c2)OCO3)c1 | 28µM*
C=CCNC(=O)c1ccc2cc[nH]c2n1 | 45µM*
CCc1ccccc1NC(=O)N1CCN(c2ccc(=O)n(-c3ccc(C)cc3)n2)CC1 | i
O=c1c2nc(-c3cccc(O)c3)ccc2ncn1-c1ccccc1 | i
COCCn1c(C)c(C)c(S(=O)(=O)c2ccc(F)cc2)c1NC(=O)COC | i
Cc1ccc(C(=O)N2CCN(c3cc(C(F)(F)F)ncn3)CC2)cc1F | i
O=C(c1ccc(Cl)cc1)N1CC2(CCN(Cc3ccc(Cl)cc3)CC2)Cc2ccccc21 | i
COc1ccc(-c2cc(-c3ccc(OC)cc3)on2)cc1 | i
COCCCNC(=O)CCc1ncc(-c2ccc(F)cc2F)o1 | i
SMILES | KDM5B inh
O=C(Nc1cccc2ccccc12)O[C@@H]1CO[C@H]2[C@@H]1OC[C@@H]2NC(=S)Nc1ccc(Cl)cc1 | i
CC1CCC(NC(=O)c2cc3n(n2)CC(c2ccc(Cl)cc2)OC3)CC1 (centres undefined) | i
COc1ccc(-c2cn(C)c(=O)n3cc(CN4CCN(C)CC4)nc23)cn1 | i
CC(=O)N1CC2(CCN(C(=O)CCC(=O)O)C2)Cc2ccccc21 (centres undefined) | i
CCc1ccc(/C(C)=N/NC(=O)c2ccccc2C)s1 | i
COc1ncccc1-c1cnc2[nH]cc(CC(=O)Nc3cc(C)nn3C)c2c1 | 40µM*
C=CCNCc1ccccc1OC | i
Cn1cc(-c2cccc(COc3ccc4c(cnn4CC[S+](C)(=O)[O-])c3)c2)cn1 | i
Cc1ccc(-c2nn(CC(=O)N3CCN(C)CC3)c(=O)c3ccccc23)cc1 | i
CC(C)c1noc(-c2cccn3c(CNC(=O)c4ccccn4)nnc23)n1 | 25µM*
O=C(c1cccs1)N1CCCN(C(=O)C2CC2)c2ccccc21 | i
Cc1cc(Cl)ccc1OC(C)c1nc(-c2ccc(Br)o2)no1 (centres undefined) | i
CCc1c(C(=O)N2CCCN(C)C3(CCN(C)CC3)C2)csc1C | i
O=C(c1ccc(N2CCC(O)CC2)nc1)N1CCC(Oc2cccnc2)CC1 | i
CC(/C=C/c1ccccc1)=N/NC(=S)NC1CCCCC1 | i
CC(CCc1ccccc1)NC(=O)Cn1ccn2nc3c(c2c1=O)CCCC3 (centres undefined) | 20µM*
Cc1ccccc1NC(=O)C(=O)c1c[nH]c2ccccc12 | i
CN(C)C(=O)c1cccnc1-c1ccc(S(C)(=O)=O)cc1 | i
CN1CCOC[C@H]2CCN(C(=O)c3cccc4[nH]ccc34)C[C@H]21 | 25µM*
Cc1cc(C(=O)N2CCN(CC(=O)NC3CC3)CC2)c2ccccc2n1 | i
CN(C)C(=O)c1cc(Br)cn2ccnc12 | 35µM*
